# Source: PMC5540273 (PLoS ONE, 2017)
# Values joined by “and” are separate entries in the source; they are usually repeats but may differ in a detail not shown here. Equal entries are not always repeated. Where two headings read alike, the source gives them in different places.
# Tests used:
# Settings in all cases: n = 1
# AAK1 = test system: AAK1
# ABL1-nonphosphorylated = test system: ABL1-nonphosphorylated
# ABL1-phosphorylated = test system: ABL1-phosphorylated
# ABL2 = test system: ABL2
# ACVR1B = test system: ACVR1B
# ACVR1 = test system: ACVR1
# ACVR2A = test system: ACVR2A
# [1] = concentration: 1 μM, replicates: in singlicate
# [2] = concentration: 1 μM,replicates: in singlicate, 1 µM
# 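Further: KINOMEscan kinase panel screen.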
smiles,measurement,setting,value
COc1ccc(Nc2nccc(NCCNC(=O)Nc3ccccc3F)n2)cc1 [GSK1379901],%Inh,AAK1; [1],80%
same,%Inh,ABL1-nonphosphorylated; [1],0%
same,%Inh,ABL1-phosphorylated; [1],1%
same,%Inh,ABL2; [1],0%
same,%Inh,ACVR1B; [1],0%
same,%Inh,ACVR1; [1],21%
same,%Inh,ACVR2A; [1],0%
COc1cccc(NC(=O)NC2CCN(c3ccnc(Nc4ccc(F)cc4)n3)C2)c1 (stereo not drawn) [GSK1379721],%Inh,AAK1; [1],5%
same,%Inh,ABL1-nonphosphorylated; [1],0%
same,%Inh,ABL1-phosphorylated; [1],0%
same,%Inh,ABL2; [1],0%
same,%Inh,ACVR1B; [1],0%
same,%Inh,ACVR1; [1],0%
same,%Inh,ACVR2A; [1],100%
Cc1nnc(-c2ccc3occ(-c4ccc(S(C)=O)cc4)c3c2)[nH]1 (stereo not drawn),%Inh,AAK1; [1],25%
same,%Inh,ABL1-nonphosphorylated; [1],17%
same,%Inh,ABL1-phosphorylated; [1],0%
same,%Inh,ABL2; [1],7%
same,%Inh,ACVR1B; [1],0%
same,%Inh,ACVR1; [1],0%
same,%Inh,ACVR2A; [1],23%
O=C(Nc1n[nH]c2nc(-c3nccs3)c(Br)cc12)C1CC1 [SB-742251],%Inh,AAK1; [1],15%
same,%Inh,ABL1-nonphosphorylated; [1],0%
same,%Inh,ABL1-phosphorylated; [1],22%
same,%Inh,ABL2; [1],7%
same,%Inh,ACVR1B; [1],0%
same,%Inh,ACVR1; [1],6%
same,%Inh,ACVR2A; [1],0%
CSc1nn2c(=O)cc(N3CCOCC3)nc2n1Cc1cccc(C(F)(F)F)c1C [GSK2363608],%Inh,AAK1; [2],3% and 25%
same,%Inh,ABL1-nonphosphorylated; [1],0%
same,%Inh,ABL1-phosphorylated; [1],0%
same,%Inh,ABL2; [2],5% and 17%
same,%Inh,ACVR1B; [1],0%
same,%Inh,ACVR1; [2],0% and 14%
same,%Inh,ACVR2A; [1],0%
COc1ccc(Nc2nccc(-c3cccc(NC(=O)c4cc5cc(F)ccc5[nH]4)c3)n2)cc1 [GSK1229782],%Inh,AAK1; [1],47%
same,%Inh,ABL1-nonphosphorylated; [1],85%
same,%Inh,ABL1-phosphorylated; [1],78%
same,%Inh,ABL2; [1],53%
same,%Inh,ACVR1B; [1],0%
same,%Inh,ACVR1; [1],9%
same,%Inh,ACVR2A; [1],13%
Cc1cccc(-c2nc(Nc3ccncc3)c3ccccc3n2)n1 [GW855857],%Inh,AAK1; [1],2%
same,%Inh,ABL1-nonphosphorylated; [1],39%
same,%Inh,ABL1-phosphorylated; [1],28%
same,%Inh,ABL2; [1],22%
same,%Inh,ACVR1B; [1],94.3%
same,%Inh,ACVR1; [1],15%
same,%Inh,ACVR2A; [1],24%
O=C(O)COc1ncnc2cc(-c3ccc4[nH]ncc4c3)sc12,%Inh,AAK1; [1],52%
same,%Inh,ABL1-nonphosphorylated; [1],33%
same,%Inh,ABL1-phosphorylated; [1],7%
same,%Inh,ABL2; [1],0%
same,%Inh,ACVR1B; [1],31%
same,%Inh,ACVR1; [1],1%
same,%Inh,ACVR2A; [1],4%
Fc1cc(Cl)ccc1Nc1ccnc2cc(I)ccc12 [GW551191],%Inh,AAK1; [1],11%
same,%Inh,ABL1-nonphosphorylated; [1],22%
same,%Inh,ABL1-phosphorylated; [1],26%
same,%Inh,ABL2; [1],29%
same,%Inh,ACVR1B; [1],0%
same,%Inh,ACVR1; [1],54%
same,%Inh,ACVR2A; [1],0%
Cc1cc(NCC(c2ccccc2)c2ccccc2)nc(NCc2ccc(C(F)(F)F)cc2)n1 [GW497681],%Inh,AAK1; [1],0%
same,%Inh,ABL1-nonphosphorylated; [1],0%
same,%Inh,ABL1-phosphorylated; [1],0%
same,%Inh,ABL2; [1],0%
same,%Inh,ACVR1B; [1],0%
same,%Inh,ACVR1; [1],0%
same,%Inh,ACVR2A; [1],0%
COc1cc(Nc2nccc(N3CCC(NC(=O)Nc4cc(C)ccc4C)C3)n2)cc(OC)c1OC (stereo not drawn) [GSK1379762],%Inh,AAK1; [1],46%
same,%Inh,ABL1-nonphosphorylated; [1],0%
same,%Inh,ABL1-phosphorylated; [1],0%
same,%Inh,ABL2; [1],22%
same,%Inh,ACVR1B; [1],0%
same,%Inh,ACVR1; [1],12%
same,%Inh,ACVR2A; [1],0%
COc1cccc(-c2cc(-c3c[nH]nc3-c3ccccn3)ccn2)c1 [GW680338],%Inh,AAK1; [1],4%
same,%Inh,ABL1-nonphosphorylated; [1],0%
same,%Inh,ABL1-phosphorylated; [1],3%
same,%Inh,ABL2; [1],0%
same,%Inh,ACVR1B; [1],50%
same,%Inh,ACVR1; [1],24%
same,%Inh,ACVR2A; [1],9%
CCn1c(-c2cccnc2O)nc2cnccc21 [SB-736715],%Inh,AAK1; [1],0%
same,%Inh,ABL1-nonphosphorylated; [1],43%
same,%Inh,ABL1-phosphorylated; [1],0%
same,%Inh,ABL2; [1],4%
same,%Inh,ACVR1B; [1],0%
same,%Inh,ACVR1; [1],0%
same,%Inh,ACVR2A; [1],0%
CS(=O)(=O)c1ccc(-c2c(-c3ncn[nH]3)sc(N3CCOCC3)c2C#N)cc1,%Inh,AAK1; [1],18%
same,%Inh,ABL1-nonphosphorylated; [1],30%
same,%Inh,ABL1-phosphorylated; [1],13%
same,%Inh,ABL2; [1],7%
same,%Inh,ACVR1B; [1],14%
same,%Inh,ACVR1; [1],0%
same,%Inh,ACVR2A; [1],0%
COc1ccc(CNC(=O)NC2CCN(c3ccnc(Nc4cc(OC)c(OC)c(OC)c4)n3)C2)cc1 (stereo not drawn) [GSK1379748],%Inh,AAK1; [1],49%
same,%Inh,ABL1-nonphosphorylated; [1],0%
same,%Inh,ABL1-phosphorylated; [1],0%
same,%Inh,ABL2; [1],0%
same,%Inh,ACVR1B; [1],0%
same,%Inh,ACVR1; [1],15%
same,%Inh,ACVR2A; [1],0%
Cn1ccc2ncnc(Oc3cccc(C(=O)Nc4ccccc4)c3)c21,%Inh,AAK1; [1],22%
same,%Inh,ABL1-nonphosphorylated; [1],0%
same,%Inh,ABL1-phosphorylated; [1],0%
same,%Inh,ABL2; [1],0%
same,%Inh,ACVR1B; [1],1%
same,%Inh,ACVR1; [1],100%
same,%Inh,ACVR2A; [1],0%
Cc1ccc(NC(=O)Nc2cccc(C(F)(F)F)c2)cc1 [GSK955403],%Inh,AAK1; 1 µM,26%
same,%Inh,ABL1-nonphosphorylated; 1 µM,49%
same,%Inh,ABL1-phosphorylated; 1 µM,23%
same,%Inh,ABL2; 1 µM,3%
same,%Inh,ACVR1B; 1 µM,85%
same,%Inh,ACVR1; 1 µM,10%
same,%Inh,ACVR2A; 1 µM,2%
O=C(Nc1ccccc1)Nc1cccc(Oc2ccc3nccn3n2)c1,%Inh,AAK1; [1],0%
same,%Inh,ABL1-nonphosphorylated; [1],89%
same,%Inh,ABL1-phosphorylated; [1],6%
same,%Inh,ABL2; [1],31%
same,%Inh,ACVR1B; [1],0%
same,%Inh,ACVR1; [1],0%
same,%Inh,ACVR2A; [1],0%
